Experiment in all cases: Cytotoxic Profiling of Annotated Libraries Using Quantitative High-Throughput Screening (AID 1296008); also: nearly all actives have a fitted effect of over 60% in size
What all share (conditions): Five cell lines viability, CellTiter-Glo ATP luminescence, 48-72 h; max response: hits give low values
(Cellular ATP, detected with luciferase, serves as a proxy for viable cell number.)

One assay deals with CRL-7250. The gist of the method:
(§1)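 Cytotoxicity was measured as CellTiter-Glo ATP luminescence, read after 10 min at room temperature. Compound treatment of the cells lasted 48 or 72 hr at 37 degrees Celsius in a qHTS format.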

A further assay concerns HEK293. The procedure, abridged:
as §1

Another assay relates to HaCat. The procedure, abridged:
as §1

The next assay has as its system KB-3-1. The gist of the method:
as §1

Another assay has as its system NIH3T3. The procedure, abridged: as §1

SMILES strings stand for the structures. Records with an inconclusive call do not appear. A number with no mark means an inactive call. Activity calls are given as the source filed them. Calls follow the shape of the dose curve; as a rule, active = well fitted inhibition curve with a large enough effect; inconclusive = small, poorly fitted or top-dose-only effect; inactive = flat fitted curve, though single readings scatter.
% is scaled to controls: 0 for no effect and ±100 for the full control effect; potency is read from the fitted curve at half-maximal effect.

In the case of `O=P(O)(O)OCC(O)CO` (stereo not drawn), the max response in the assay on CRL-7250 is -2.69%; in the assay with HEK293, -2.36%; in the assay on HaCat, 0.361%; in the assay with KB-3-1 it was -6.39%. In addition, in the assay with NIH3T3, the compound was classed as inactive.

In the case of `C[C@@]12CCC[C@H]1[C@@H]1CC[C@H]3C[C@@H](O)CC[C@]3(C)[C@H]1CC2`, the max response in the assay on CRL-7250 is 2.58%; in the assay on HaCat, 2.53%; in the assay on KB-3-1 it was -1.74%; in the assay on NIH3T3, 0.76%. Moreover, the compound was called inactive with HEK293.

For `CC(=O)OCC(=O)Nc1cc(C#N)cc(NC(=O)COC(C)=O)c1Cl`, the outcome in the assay with CRL-7250 and with KB-3-1 was inactive. In addition, the max response with HEK293 was -14.4%; in the assay on HaCat, 0.636%; in the assay on NIH3T3, -0.147%.

As to `CC(CCc1ccc2c(c1)OCO2)NN` (stereo not drawn), the max response with CRL-7250 is -8.5%; in the assay with HaCat, 2.43%; in the assay on KB-3-1 it was -13.1%. Further, the compound was classed as inactive with HEK293 and with NIH3T3.

Take `C[N+]1(CC2COC(c3ccccc3)(c3ccccc3)O2)CCCCC1` (stereo not drawn): the max response with CRL-7250 was 1.41%; in the assay on HaCat, -14.4%; with KB-3-1 it was -21.8%; in the assay with NIH3T3, -38.8%. The Potency with HEK293 is 10 µM (active).

`CCOC(=O)c1ccc(O)c(O)c1`: the max response in the assay on CRL-7250 is 2.32%; with HaCat, -0.432%. Besides, in the assay on HEK293, the call was inactive.

For the compound `Nc1c[n+](N2CCOCC2)no1`, the outcome in the assay with CRL-7250, with HEK293 and with NIH3T3 was inactive. The figures for the max response in the assay with HaCat and in the assay with KB-3-1 were -23.5% and -10.9%, respectively.

As to `OCCc1ccccc1`, the max response in the assay on CRL-7250 is 4.7%; in the assay on HEK293, -1.38%; in the assay on HaCat it was -14.1%; in the assay with KB-3-1, -8.71%; in the assay with NIH3T3 it was -0.715%.

For the compound `CC(=O)OCC[N+](C)(C)C`, the max response in the assay on CRL-7250 is -0.18%; in the assay with HaCat it was -14.7%; with KB-3-1, 2.39%; in the assay on NIH3T3, 3.81%. Besides, the compound was classed as inactive in the assay on HEK293.

Regarding `CC(C)(C)C(O)/C=C/c1ccc2c(c1)OCO2` (stereo not drawn), the outcome with CRL-7250 was inactive. For the same compound, the max response is 0.172% with HEK293, -0.175% in the assay on HaCat, -0.272% in the assay on KB-3-1 and -4.85% with NIH3T3.
